Consider 40 sequences from the supplement of paper PMC6555819.

The test system of this experiment is VDR homodimer (NR concentration 270 nM). Briefly: PBM binding z-score (relative to random genomic background probes); higher = stronger binding; sequences stand for … in GC…GCGATTGACAGCGTAGAATGAAGG
In a few lines: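 Binding z-scores take random background probes as their reference. They come from custom Agilent 4×180K protein-binding microarrays incubated 1 h with ligand-free nuclear receptor dimers, with antibodies against each partner (one per run) detecting binding. Scanned fluorescence was regression-normalized.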
Sequence CCGAGTAGGTTATGGGGCATCCAGGCAACGGTGA displayed a PBM binding z-score of -0.188.
GGAAAGAGGGCAAAGTTGATAGCATCTGTCGACG showed a PBM binding z-score of 1.18.
For CAGCCTAGGTCAAGGCCAGTATAGGAGGAACGTT the value was 0.353; for AGTATTAGTTGAGACGAGGGCAACCGATAGGTTG, 1.53.
The value for TCTCGGAGGACACGAAAGATCAGAGCTCGACATC was -0.53; that for ATAAGTAGGTTAAGGGTCATTCAGGTTGGTTCGC was 4.94.
The value for CCTAGTTGGTTAGGAGGTCACACACCGGATATGA was 3.06; that for CGTCAAAGTTCAACTAAGGTAACGGAAAGCACGC was 3.47; that for ATCTCTAGGTAACAGTTCAGTGAATCCCGAGGAT was 0.915.
As for TAGCCTAGGTCAGATCGGGCCACTATACGCTATA, the PBM binding z-score came to 0.0583.
The value for CGTCAAAGTTAAACTAAGGTAACGTAAAGCACGC was 0.399; that for ACTTACGGGTCAACGAGGTTTTAGCACGCGTATA was 1.84.
For CCTGCTAGGTCAATGGTTAGCTAAAGCAGCTCGC the value was -0.158.
Sequence CGTCAAAGTTCATCTAAGGTAACGTAAAGCACGC showed a PBM binding z-score of 5.45.
For TCTTGTAGATCAAAGGTTAAGTAAGCCGAAGCCT the value was -0.446.
The value for CCGACTGGGGCAGAAAGGGTACCATACCATCCGG was -0.349; that for GCTGCTAGGTCAACTGATGGTCAGGTAAAGCTCG was 0.0826.
For TCAGACAGGTGCAGGTAACTCAGGTACGCAGTCG the value was 0.478; for TAGCCTAGGTCATGCGGGCCGGTATAGTGTCGGC, 0.344; for TTTTGTAGATCAATAGAGGTTAAGAAAGTGCGCT, 0.777.
As for TAGCCTAGGTCATTGGTCCAGTATAGTACGCATC, the PBM binding z-score came to 1.51.
The value for TCATATAGGTAAATGCAAGGTGAAAGTCCGATCT was 0.698; that for ATCTCGAGGTAACAAGTTCAGTGAAAGAGAGGAC was 2.28; that for AATACAGGGTCATCGTAGGCCAGAGAACGCACAG was 2.9.
Consider GCAGACAAGTGAAACGCAGGTAACTCAGGGTGGC, for which the PBM binding z-score was -0.593.
Regarding TCATATAGGTAATACGGGTGAAAGTCGGCATCTA, the PBM binding z-score was 0.0658.
Consider GCGTATAGGTAATACAAGGTGAAAGTCCGATTGT, for which the PBM binding z-score amounted to 0.00145.
The value for CAAACTAAGTCAAAGGTCAAAGTCGAGCCAACCA was 2.93.
For GCTATTAGTTGAAAGGCCAACCGAATGATTCTCG the value was 0.0426; for GCATAGAGGTAATACAAGGTGAAAGTCCGATTGT, 0.216; for ATATGTAGGTTTAGGGTCATTCAGGTTGGTTCGC, 4.83.
The value for TCTCGGAGGACACGAAAGGTCAGAGTTCGACATC was 3.65.
As for TAGCCTAGGTCTTTGGGCCAGTATAGTACGCATC, the PBM binding z-score was -0.826.
For CCTCGGAGGACAGAAGGCCAGAGCTGTCCGCTTT the value was -0.212.
For TTACCAAGGTGTAAGGTCGTTGATGCACGCCTTG the value was 1.62; for ATCTCTAGATAACAAGTTCAGTGAAAGAGAGGAC, 2.72.
For the sequence ATCGAAAGGTCGAGGTGAATATAGAGAAAGGGAA, the PBM binding z-score came out at 0.0536.
For CATACAGGGTTAGCTAGGCCAGAGTAGGGACGGC the value was -0.636.
The value for CCTGCTATGTCATGGTCAGCTAATCTACAGTATG was -0.566.
For AGAATGAGGTAATTAAGATCAGGGAATTGCGGTC the value was -0.255.
